# Measurements: PubChem BioAssay AID449762 (Southern Research Specialized Biocontainment Screening …, 2010)
# Screen size: about 330,000 compounds; about 1,900 (0.58%) were called active. About 4% were inconclusive and are not listed. The list is a sample of the results. Results with a measured potency or affinity are listed apart. Unmarked numbers belong to inactive results. Rule as the data show it: inconclusive = inhibition above about 70% without an active follow-up result; inactive = below that.
# Test: M. tuberculosis growth inhibition, HTS (AID 449762);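 also: bacterial growth assessed after seven days of incubation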
# Conditions: M. tuberculosis H37Rv growth inhibition, 7H9 media; at 25 µM; active compounds read high
row,Compound,inhibition
1,COCCCNC(=O)/C(C#N)=C/c1c(N2CCN(c3ccccc3)CC2)nc2c(C)cccn2c1=O,4.49%
2,COCCNC(=O)/C(C#N)=C/c1c(N2CCN(c3cccc(Cl)c3)CC2)nc2c(C)cccn2c1=O,8.89%
3,CCOc1ccc(NC(=O)/C(=C\c2ccc(OC(C)=O)c(OC)c2)NC(C)=O)cc1,4.59%
4,Cc1ccc(-c2nc(CS(=O)CC(=O)NCCN3CCCCC3C)c(C)o2)cc1 (stereo not given),-3.03%
5,CC(C)c1ccc(/C=C2\CC/C(=C\C=N\N(C)C)C2=O)cc1,-3.15%
6,CN(C)/N=C/C=C1\CC/C(=C\c2ccc(Br)cc2)C1=O,3.13%
7,Cc1cc(-n2nc(C)cc2C)nc(N)n1,-2.23%
8,CCOC(=O)c1c(-c2ccc(F)cc2)csc1NC(=O)CN1C(=O)NC2(CCCCC2C)C1=O (stereo not given),4.04%
9,COc1ccc(/C=C/c2c(-c3ccc(OC)cc3)oc3ccccc23)cc1,-5.2%
10,COc1ccc(/C=C/c2c(-c3ccc(OC)cc3)oc3cccnc23)cc1,-6.31%
11,COc1ccc(C2C3=C(CC(C)(C)CC3=O)Nc3c2c(=O)n(C)c(=O)n3C)cc1OC (stereo not given),-2.26%
12,O=C(Cc1ccc([N+](=O)[O-])cc1)NCc1ccccc1Cl,0.6%
13,CCOC(=O)Cc1csc(NC(=O)CSc2nnc(-c3ccncc3)n2Cc2ccco2)n1,2.42%
14,CC(C)c1onc(C(=O)N2CCN(c3ccccc3)CC2)c1[N+](=O)[O-],-4.37%
15,Cc1ccc(N(CCC#N)C(=O)COC(=O)c2cc(C)oc2C)cc1,-1.99%
16,Cc1ccc(SCC(=O)OCC(=O)N(CCC#N)c2ccccc2)cc1C,27.2%
17,CC1(c2ccc3ccccc3c2)NC(=O)N(CC(=O)N2CCN(Cc3ccccc3)CC2)C1=O (stereo not given),-2.77%
18,Cc1cc(NC(=O)c2cccnc2)ccc1NC(=O)c1cc2ccccc2o1,5.9%
19,Cc1[nH]n(-c2ccccc2)c(=O)c1-c1ccccc1,2.82%
20,Cc1cc(-c2c(C)[nH]n(-c3ccccc3)c2=O)n(-c2ccccc2)n1,-6.21%
21,O=C(Cc1ccc(Cl)cc1)N/N=C/c1cccc(O)c1,9.69%
22,CCc1ccc(N=C2NC(=O)/C(=C/c3cc(OC)c(OC)c(OC)c3)S2)cc1,6.19%
23,COc1cc(/C=C2\SC(=Nc3ccc(O)cc3)NC2=O)cc(OC)c1O,2.36%
24,COc1cccc(NC(=O)Nc2cc(C(=O)O)ccc2C)c1,16.4%

row,Compound,inhibition
1,O=C(CC1(O)C(=O)N(Cc2ccccc2Cl)c2ccccc21)c1ccco1 (stereo not given),7.75%
2,CCc1cccc2c(C(=O)C(NCCOC)c3ccccc3)c[nH]c12 (stereo not given),-0.65%
3,Cc1ccc(C(=O)Nc2cc([N+](=O)[O-])ccc2C)cc1,10.4%
4,CC(C)C(=O)Nc1cccc(-c2nc3ccccc3o2)c1,-4.29%
5,CC(=O)Nc1cccc(-c2nc3ccccc3c(=O)o2)c1,8.2%
6,CC(C)N(C(C)C)S(=O)(=O)c1ccc(NN)nc1,10%
7,CCn1c(N2CCN(Cc3ccc([N+](=O)[O-])cc3)CC2)nc2ccccc21,2.71%
8,CCCn1c(N2CCN(C(=O)Nc3ccc(Cl)cc3)CC2)nc2ccccc21,-1.4%
9,CC1CC1C(=O)OCC(=O)NC(=O)c1ccc(C(C)(C)C)cc1 (stereo not given),4.17%
10,CC1C(C#N)=C(SCC(N)=O)NC2=C1C(=O)CC(C)(C)C2 (stereo not given),0.02%
11,CC(=O)NNC(=O)CCn1nnc(-c2ccc(Cl)cc2)n1,0.1%
12,COC(=O)c1nnn(CC(=O)NC(=O)Nc2cccc(C)c2C)c1C(=O)OC,-2.49%
13,CCc1cc(C(N)=S)ccn1,40.1%
14,CCc1ccc(C(N)=S)cc1,40.3%
15,CCOC(=O)c1[nH]c2ccc(F)cc2c1NC(=O)CCN1CCOCC1,7.04%
16,CCOc1ccccc1-c1nc(SCC(=O)O)n[nH]1,2.12%
17,CCC(=O)c1c[nH]c(C(=O)NCc2cccc(C(F)(F)F)c2)c1,3.92%
18,CCN1CC=C(c2c[nH]c3ccccc23)CC1,4.32%
19,C1=C(c2c[nH]c3ccccc23)CCN(Cc2ccccc2)C1,8.31%
20,Cc1ccc(S(=O)(=O)Nc2ccc(N=Nc3ccc(O)cc3)cc2)cc1,7.49%
21,Cc1cc(=O)oc2cc(NC(=O)C(C)Oc3cccc(Cl)c3)ccc12 (stereo not given),4%
22,CCOC(=O)c1c(C)[nH]c(C(=O)COC(=O)c2ccc(O)cc2)c1C,-6.58%
23,O=c1c2ccccc2n(CC(O)CN2CCCCC2)c2ccccc12 (stereo not given),-4.66%
24,OC(CN1CCCCC1)Cn1c2ccccc2c2ccccc21 (stereo not given),8.7%

row,Compound,inhibition
1,CC(C)(C)OC(=O)N[C@@H](Cc1ccccc1)C(=O)N1CCC(C(=O)NCC(=O)O)CC1,-2.02%
2,Cc1cccc(N2CCN(C(=O)CCCn3c(=O)[nH]c4ccsc4c3=O)CC2C)c1 (stereo not given),6.71%
3,CCc1ccc2c(c1)[C@]1(C(=O)N2)[C@@H]2C(=O)N(Cc3ccccc3)C(=O)[C@@H]2[C@@H]2CCCN21,-2.59%
4,CCn1nc(C)cc1C(=O)N1CCCC(C(=O)c2ccc3ccccc3c2)C1 (stereo not given),0.73%
5,Cc1ccc(C(=O)N/N=c2\sc3ccccc3n2C)cc1,10.5%
6,COc1cccc(C(=O)N/N=c2\sc3ccccc3n2C)c1,29.6%
7,Cc1ccc(S(=O)(=O)N2CCOCC2)cc1C(=O)NC(=S)N1CC(C)OC(C)C1 (stereo not given),-0.86%
8,Cc1ccc(/C=N/NC(=O)c2cccs2)s1,43%
9,O=C(N/N=C\c1ccc(Cl)s1)c1cccs1,63.3%
10,CC1(C)CC(=O)C=C(c2cccc(Br)c2)C1,-4.12%
11,COc1cc(-c2nnc(SCC(=O)Nc3ccc(C(=O)O)cc3)o2)cc(OC)c1OC,-0.72%
12,COc1cc(NC(=O)C2CCN(S(=O)(=O)c3ccc(N4CCCC4=O)cc3)CC2)cc(OC)c1,8.33%
13,C=CCNC(=O)N1CCC(c2nc3ccccc3s2)CC1,-8.35%
14,Oc1cccc(/C=N/NC(=S)NCCN2CCOCC2)c1O,-1.62%
15,S=C(NCCN1CCOCC1)N/N=C/c1ccccc1,-4.03%
16,CCCn1c(SCC(=O)Nc2ccc(S(=O)(=O)N(C)C)cc2)n[nH]c1=O,-9.52%
17,CCn1c(SCC(=O)Nc2ccc3c(c2)OCO3)nnc1C(C)C,-4.67%
18,COc1ccc(C2=NN(C(=O)COC(=O)c3ccc(NC(=O)CC#N)cc3)C(c3ccco3)C2)cc1 (stereo not given),-7.88%
19,COc1ccc(C2CC(c3ccccc3)=NN2C(=O)COC(=O)c2ccc(S(C)(=O)=O)cc2)cc1 (stereo not given),1.53%
20,Cc1cccc(-n2c(-c3csc4ccccc34)n[nH]c2=S)c1,2.9%
21,Cc1nonc1NC(=O)CSc1ccccn1,2.01%
22,CC(=O)Nc1nonc1NC(=O)CSc1ccccn1,-2.12%
23,CN1C(=O)c2ccccc2N(C)C1c1cccc(O)c1 (stereo not given),0.25%
24,O=C(CN1C(=O)c2cccc3cccc1c23)NCc1ccccn1,-1.94%

row,Compound,inhibition
1,COc1ccc(S(=O)(=O)Nc2cccc(S(=O)(=O)N3CCCC3)c2)cc1OC,-4.75%
2,CCOC(=O)CCCNC(=O)COC(=O)c1ccc(O)cc1,-6.12%
3,CCOC(=O)CCCNC(=O)COC(=O)c1cc(C)cc(C)c1,-0.59%
4,COc1cc(NS(=O)(=O)c2c(C)[nH]c(C)c2C(=O)N2CCCCC2)cc(OC)c1OC,7.96%
5,COc1ccccc1C(=O)N/C(N)=N/c1nc2ccccc2o1,0.95%
6,O=C(NC(=Nc1nc2ccccc2o1)NC(=O)c1ccccc1)c1ccccc1,3.54%
7,CCC(=O)N(Cc1ccco1)Cc1cc2cc3c(cc2[nH]c1=O)OCO3,3.54%
8,S=C(NCCc1ccccc1)N1CCN(C23CC4CC(CC(C4)C2)C3)CC1,7.41%
9,CCN1CCN(C2CCCCC2NS(=O)(=O)c2ccccc2)CC1 (stereo not given),-5.99%
10,Cc1c(C(=O)Nc2nc3ccccc3[nH]2)oc2ccc(Br)cc12,64.1%
11,COc1ccc2oc(C(=O)Nc3nc4ccccc4[nH]3)c(C)c2c1,25.6%
12,Cc1ccc(C(=O)Cn2c(-c3ccccc3)noc2=O)cc1,2.22%
13,CCC(C)(C)NC(=O)Cn1c(-c2ccc(C)cc2)noc1=O,-4.07%
14,Cn1ccc(-c2ccccc2)c(C#N)c1=O,-0.87%
15,Cc1ccc2nc(SCC(=O)NCC3CCCO3)c(C#N)cc2c1 (stereo not given),9.97%
16,Cc1ccccc1OCCCCCn1ccnc1,-16.2%
17,Clc1ccccc1OCCCCn1ccnc1,-6.48%
18,COc1ccccc1NC(=O)C(C)OC(=O)/C(=C/c1ccccc1)NC(C)=O (stereo not given),5.35%
19,O=C(Nc1ccc2c(c1)OCO2)c1ccc(Br)s1,65%
20,O=C(Nc1ccc2c(c1)OCO2)c1cccs1,-1.92%
21,O=c1[nH]nc(-c2ccc(F)cc2)cc1Cc1ccccn1,1.36%
22,CCC(C)(C)NC(=O)C(c1ccc(OC)cc1)N(C(=O)CCC(=O)Nc1cc(C)on1)c1ccccc1OC (stereo not given),-10.6%
23,O=[N+]([O-])c1ccccc1/C=C/CN1CCCCC1,-9.58%
